The test system of this experiment is Vero E6 infected with SARS-CoV-2. Kind of experiment: inhibition of SARS-CoV-2 cytopathic effect; higher = more antiviral protection, active = above 15. The note with it: 48 h.

SMILES strings stand for the structures. Values without a mark were called inactive.

For the compound `Nc1nc2c(cnn2CCc2ccccc2)c2nc(-c3ccco3)nn12`, the “inhibition of SARS-CoV-2 cytopathic effect” value (from here on “inhibition”) reads like this: (1 nM) 1.74%; (8.33 nM) 1.86%; (100 nM) -4.65%; (833.33 nM) -2.26%; (10000 nM) -2.96%.

In the case of `COc1ccc(NC(=O)c2ccc(-c3ccc(-c4noc(C)n4)cc3C)cc2)cc1OCCN(C)C`, the “inhibition” value reads like this: (1 nM) -0.44%; (8.33 nM) -0.62%; (100 nM) -0.42%; (833.33 nM) -0.17%; (10000 nM) 5.11%.

Take `CN1Cc2c(N)cccc2C(c2ccccc2)C1` (stereo not given) [nomifensine]: the “inhibition” value was 0.22% (1 nM); 1.01% (8.33 nM); 2.41% (100 nM); 1.13% (833.33 nM); 0.73% (10000 nM).

For the compound `CC(CN1c2ccccc2Sc2ccccc21)N(C)C` (stereo not given) [promethazine], the “inhibition” value by setting is: (1 nM) -0.13%; (8.33 nM) -0.16%; (100 nM) -1.28%; (833.33 nM) 0.5%; (10000 nM) 3.03%.

As for `CC1(C)CNc2cc(NC(=O)c3cccnc3NCc3ccncc3)ccc21` [motesanib], the “inhibition” value is -2.26% (1 nM); -1.53% (8.33 nM); -1.67% (100 nM); 1.7% (833.33 nM); 1.82% (10000 nM).

With `c1cncc(CN2CCC(n3ncc4c(N5CCOCC5)nc(-c5ccc6[nH]ccc6c5)nc43)CC2)c1`, the “inhibition” value reads like this: (1 nM) 1.62%; (8.33 nM) 0.29%; (100 nM) 2.14%; (833.33 nM) 12.2%; (10000 nM) 17.7% (active).

Take `O=C(/C=C/c1ccc2c(c1)OCO2)N1CCCCC1` [ilepcimide]: the “inhibition” value is, setting by setting: (1 nM) 0.84%; (8.33 nM) 0.26%; (100 nM) 1.04%; (833.33 nM) -1.12%; (10000 nM) 0.82%.

As for `[N-]=[N+]=N[C@]1(CO)O[C@@H](n2ccc(N)nc2=O)[C@H](O)[C@@H]1O`, the “inhibition” value was -1.63% (1 nM); 0.795% (8.33 nM); 0.87% (100 nM); 1.03% (833.33 nM); -0.005% (10000 nM).

Regarding `CCCCCCCCCCCCCCCC(=O)O[C@@H]1[C@@H](O)[C@@H](O)[C@@H]([C@H](NC(=O)[C@@H]2C[C@@H](CCC)CN2C)[C@H](C)Cl)O[C@@H]1SC` [clindamycin-palmitate], the “inhibition” value reads like this: (1 nM) -0.87%; (8.33 nM) -2.61%; (100 nM) -3.02%; (833.33 nM) -0.74%; (10000 nM) -3.94%.

Turning to `Cc1cc2c(C(C)C)c(O)c(O)c(C=O)c2c(O)c1-c1c(C)cc2c(C(C)C)c(O)c(O)c(C=O)c2c1O` [gossypol], the “inhibition” value is -0.82% (1 nM); -3.04% (8.33 nM); -0.64% (100 nM); -2.5% (833.33 nM); -6.17% (10000 nM).

For the compound `N[C@@H](C(=O)N[C@@H]1C(=O)N2C(C(=O)O)=C(Cl)CS[C@H]12)c1ccccc1` [cefaclor], the “inhibition” value by setting is: (1 nM) -2.43%; (8.33 nM) -5.19%; (100 nM) 1.55%; (833.33 nM) -1.09%; (10000 nM) 5.72%.

In the case of `COc1nccc(-c2c(-c3ccc(F)cc3)ncn2C2CCNCC2)n1`, the “inhibition” value is, setting by setting: (1 nM) -7.74%; (8.33 nM) 0.83%; (100 nM) -2.49%; (833.33 nM) -2.73%; (10000 nM) 7.05%.

Turning to `CN[C@H]1CN(c2ccc3c(=O)c(C(=O)O)cn(-c4nccs4)c3n2)C[C@@H]1OC` [voreloxin], the “inhibition” value (1 nM) was 0.95%; the “inhibition” value (8.33 nM) was -1.14%; the “inhibition” value (100 nM) is 2.62%; the “inhibition” value (833.33 nM) was -0.72%; the “inhibition” value (10000 nM) is 0.56%.

As to `O=C(CCCN1CCC(O)(c2ccc(Cl)cc2)CC1)c1ccc(F)cc1` [haloperidol], the “inhibition” value is, setting by setting: (1 nM) 0.65%; (8.33 nM) 1.48%; (100 nM) -0.07%; (833.33 nM) 0.5%; (10000 nM) -1.23%.

Take `c1ccc2c(c1)Sc1ccccc1N2C[C@H]1CN2CCC1CC2` [levomequitazine]: the “inhibition” value (1 nM) is -10.3%; the “inhibition” value (8.33 nM) was -6.41%; the “inhibition” value (100 nM) is -8.62%; the “inhibition” value (833.33 nM) was -7.33%; the “inhibition” value (10000 nM) is -13.9%.

Regarding `CCN(CC)C(=O)Nc1ccc(OCC(O)CNC(C)(C)C)c(C(C)=O)c1` (stereo not given) [celiprolol], the “inhibition” value (1 nM) is -3.29%; the “inhibition” value (8.33 nM) was 0.91%; the “inhibition” value (100 nM) was -0.73%; the “inhibition” value (833.33 nM) is -0.15%; the “inhibition” value (10000 nM) is -0.87%.

Consider `CN1CCN(c2ccc(Nc3ncc4cc(C#N)c(=O)n(C5CCCC5)c4n3)cc2)CC1`, for which the “inhibition” value is 1.39% (1 nM); 1.36% (8.33 nM); -0.35% (100 nM); -6.03% (833.33 nM); -6.23% (10000 nM).

For the compound `O=C(Nc1ccccc1)N1CCN(c2nc(-c3ccccc3)ns2)CC1`, the “inhibition” value was 1.74% (1 nM); 1.97% (8.33 nM); 2.17% (100 nM); 0.01% (833.33 nM); -2.23% (10000 nM).

As to `O=c1ccc2ccc(OCCCCN3CCN(c4cccc5sccc45)CC3)cc2[nH]1` [brexpiprazole], the “inhibition” value reads like this: (1 nM) -0.6%; (8.33 nM) 2.4%; (100 nM) 2.49%; (833.33 nM) 2.71%; (10000 nM) -8.91%.

On to `CCCCC(=O)O[C@]1(C(=O)CO)CC[C@H]2[C@@H]3CCC4=CC(=O)CC[C@]4(C)[C@H]3[C@@H](O)C[C@@]21C` [hydrocortisone-valerate], for which the “inhibition” value is, setting by setting: (1 nM) -0.15%; (8.33 nM) 3.88%; (100 nM) 4.88%; (833.33 nM) 4.12%; (10000 nM) -1.55%.

The record behind these values is the supplement of paper PMC13380429.
